# Assay results as given in paper PMC5540273 (PLoS ONE, 2017).
# System: T1, CTK
# T1 construct: gene MATK
# Settings: concentration: 1 μM, replicates: in singlicate; n = 1
# 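Also: KINOMEscan kinase panel screen.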
row,Compound,%Inh [%]
1,CCc1ccc(-c2ccc3c(c2)-c2nn(C)cc2S(=O)(=O)N3C)cc1,0
2,Nc1n[nH]c2ncc(-c3ccccc3)cc12 [SB-517081],0
3,Cc1nc(N(C)[C@H]2CN(C(=O)CC#N)CC[C@H]2C)c2cc[nH]c2n1,19
4,COc1ccc(-c2coc3ccc(-c4nnc(SCc5cccc(C#N)c5)o4)cc23)cc1,0
5,CCC(=O)c1c(-c2ccccc2)c2cc(Cl)ccc2c(=O)n1Cc1cc(S(C)(=O)=O)n(CCC(C)(C)O)n1,0
6,COc1cc2ncn(-c3cc(OCc4ccncc4)c(C(N)=O)s3)c2cc1OC [GSK336313],0
7,Nc1nccc2scc(-c3ccc4c(c3)CCN4C(=O)Cc3ccccc3)c12 [GSK2576924],0
8,COC(=O)c1c(-c2ccccc2)c2cc(Br)ccc2c(=O)n1Cc1ccc(S(C)(=O)=O)cc1,35
9,CCCC(=O)Nc1n[nH]c2ncc(-c3cccc4ccccc34)cc12 [SB-642057],0
10,O=C1NC(=O)C(c2ccccc2)=C1Nc1cccc(O)c1 [SB-390534],4
11,Cc1nn2c(=O)cc(N3CCOCC3)nc2n1Cc1cccc(Cl)c1Cl [GSK2342769],0
12,C[C@@H]1CC[C@H](C(=O)NC2CCCCC2)CN1c1cc(-c2ccc3c(N)n[nH]c3c2)nc(N)n1 [GSK2291363],0
13,Nc1ncnc2c1ncn2-c1cccc2ccccc12 [SKF-97184],0
14,COc1cc2ncn(-c3cc(OCc4ccncc4Br)c(C(N)=O)s3)c2cc1OC [GW854278],45
15,COc1cc2ncn(-c3cc(OCCCc4ccccc4)c(C(N)=O)s3)c2cc1OC [GSK205189],0
16,O=C(Nc1n[nH]c2nc(-c3ccccc3)c(Cl)cc12)C1CC1 [SB-734909],27
17,COc1ccc(-c2cc3c(C)nc(N)nc3n([C@H]3CC[C@H](OCCO)CC3)c2=O)cn1,2
18,CCC(=O)c1c(-c2ccccc2)c2cc(Cl)ccc2c(=O)n1Cc1ccc(C(=O)O)cc1,0
19,Cc1nnc(-c2ccc(C)c(-c3ccc(C(=O)O)cc3)c2)o1 [GW608005],0

row,Compound,%Inh [%]
1,Cc1ccccc1COc1cc(-n2cnc3cc(Cl)ccc32)sc1C(N)=O [GW813349],0
2,Cc1ccc(Oc2ccc(Nc3ncnc4cc[nH]c34)cc2C)cn1,29
3,CCCNC(=O)Nc1ccc(Oc2ncnc3ccn(C)c23)cc1,35
4,COc1cc(Nc2nccc(N3CCC(NC(=O)C4COc5ccccc5O4)C3)n2)cc(OC)c1OC (centres unmarked) [GSK1379761],0
5,COc1cc2ncn(-c3cc(OCc4ccc(S(C)(=O)=O)cc4)c(C(N)=O)s3)c2cc1OC [GW869979],15
6,COc1cc(Nc2ccnc3ccc(C(F)(F)F)cc23)cc(OC)c1OC [GW577382],8
7,O=C(Nc1n[nH]c2cc(-c3ccccc3F)ccc12)C1CC1 [SB-733371],3
8,COC(=O)c1c(-c2ccccc2)c2cc(C)ccc2c(=O)n1Cc1ccccc1,0
9,FC(F)(F)c1ccc(-c2ncn(CCCN3CCOCC3)c2-c2ccncc2)cc1 [SB-217780],0
10,Cl.NS(=O)(=O)c1cccc(Nc2cc(-c3ccc(F)cc3)n[nH]2)c1 [GW824645],19
11,COc1cccc(C2=C(N(C)c3ccccc3)C(=O)NC2=O)c1 [SB-334865],0
12,Cn1c(=O)c(F)c(Nc2ccc(I)cc2F)c2c(=O)n(OC[C@H](O)CO)cnc21,0
13,Fc1cccc(CSc2nnc(-c3ccc4c(c3)CCO4)o2)c1,11
14,Nc1ncnc2c1ncn2-c1cccc(F)c1 [SKF-97560],22
15,COc1cc(OC)cc(-c2cc3cnc(N)nc3nc2NC(=O)NC(C)(C)C)c1,1
16,CCc1nc(-c2cccc(C)c2)c(-c2ccncc2)s1,0
17,COc1ccc(Nc2nccc(N3CCC(NS(=O)(=O)c4ccc(NC(C)=O)cc4)C3)n2)cc1 (centres unmarked) [GSK1379729],0
18,COc1ccc(-n2cnc3c(N)ncnc32)cc1 [SKF-97236],3

# System: DAPK1
# Settings: concentration: 1 μM, replicates: in singlicate; n = 1
row,Compound,%Inh [%]
1,CCc1ccc(-c2ccc3c(c2)-c2nn(C)cc2S(=O)(=O)N3C)cc1,25
2,Nc1n[nH]c2ncc(-c3ccccc3)cc12 [SB-517081],12
3,Cc1nc(N(C)[C@H]2CN(C(=O)CC#N)CC[C@H]2C)c2cc[nH]c2n1,0
4,COc1ccc(-c2coc3ccc(-c4nnc(SCc5cccc(C#N)c5)o4)cc23)cc1,29
5,CCC(=O)c1c(-c2ccccc2)c2cc(Cl)ccc2c(=O)n1Cc1cc(S(C)(=O)=O)n(CCC(C)(C)O)n1,16
6,COc1cc2ncn(-c3cc(OCc4ccncc4)c(C(N)=O)s3)c2cc1OC [GSK336313],8
7,Nc1nccc2scc(-c3ccc4c(c3)CCN4C(=O)Cc3ccccc3)c12 [GSK2576924],12
8,COC(=O)c1c(-c2ccccc2)c2cc(Br)ccc2c(=O)n1Cc1ccc(S(C)(=O)=O)cc1,0
9,CCCC(=O)Nc1n[nH]c2ncc(-c3cccc4ccccc34)cc12 [SB-642057],20
10,O=C1NC(=O)C(c2ccccc2)=C1Nc1cccc(O)c1 [SB-390534],0
11,Cc1nn2c(=O)cc(N3CCOCC3)nc2n1Cc1cccc(Cl)c1Cl [GSK2342769],27
12,C[C@@H]1CC[C@H](C(=O)NC2CCCCC2)CN1c1cc(-c2ccc3c(N)n[nH]c3c2)nc(N)n1 [GSK2291363],18
13,Nc1ncnc2c1ncn2-c1cccc2ccccc12 [SKF-97184],0
14,COc1cc2ncn(-c3cc(OCc4ccncc4Br)c(C(N)=O)s3)c2cc1OC [GW854278],28
15,COc1cc2ncn(-c3cc(OCCCc4ccccc4)c(C(N)=O)s3)c2cc1OC [GSK205189],0
16,O=C(Nc1n[nH]c2nc(-c3ccccc3)c(Cl)cc12)C1CC1 [SB-734909],9
17,COc1ccc(-c2cc3c(C)nc(N)nc3n([C@H]3CC[C@H](OCCO)CC3)c2=O)cn1,11
18,CCC(=O)c1c(-c2ccccc2)c2cc(Cl)ccc2c(=O)n1Cc1ccc(C(=O)O)cc1,13
19,Cc1nnc(-c2ccc(C)c(-c3ccc(C(=O)O)cc3)c2)o1 [GW608005],0

row,Compound,%Inh [%]
1,Cc1ccccc1COc1cc(-n2cnc3cc(Cl)ccc32)sc1C(N)=O [GW813349],0
2,Cc1ccc(Oc2ccc(Nc3ncnc4cc[nH]c34)cc2C)cn1,0
3,CCCNC(=O)Nc1ccc(Oc2ncnc3ccn(C)c23)cc1,10
4,COc1cc(Nc2nccc(N3CCC(NC(=O)C4COc5ccccc5O4)C3)n2)cc(OC)c1OC (centres unmarked) [GSK1379761],0
5,COc1cc2ncn(-c3cc(OCc4ccc(S(C)(=O)=O)cc4)c(C(N)=O)s3)c2cc1OC [GW869979],0
6,COc1cc(Nc2ccnc3ccc(C(F)(F)F)cc23)cc(OC)c1OC [GW577382],0
7,O=C(Nc1n[nH]c2cc(-c3ccccc3F)ccc12)C1CC1 [SB-733371],0
8,COC(=O)c1c(-c2ccccc2)c2cc(C)ccc2c(=O)n1Cc1ccccc1,1
9,FC(F)(F)c1ccc(-c2ncn(CCCN3CCOCC3)c2-c2ccncc2)cc1 [SB-217780],14
10,Cl.NS(=O)(=O)c1cccc(Nc2cc(-c3ccc(F)cc3)n[nH]2)c1 [GW824645],0
11,COc1cccc(C2=C(N(C)c3ccccc3)C(=O)NC2=O)c1 [SB-334865],6
12,Cn1c(=O)c(F)c(Nc2ccc(I)cc2F)c2c(=O)n(OC[C@H](O)CO)cnc21,0
13,Fc1cccc(CSc2nnc(-c3ccc4c(c3)CCO4)o2)c1,3
14,Nc1ncnc2c1ncn2-c1cccc(F)c1 [SKF-97560],0
15,COc1cc(OC)cc(-c2cc3cnc(N)nc3nc2NC(=O)NC(C)(C)C)c1,0
16,CCc1nc(-c2cccc(C)c2)c(-c2ccncc2)s1,11
17,COc1ccc(Nc2nccc(N3CCC(NS(=O)(=O)c4ccc(NC(C)=O)cc4)C3)n2)cc1 (centres unmarked) [GSK1379729],0
18,COc1ccc(-n2cnc3c(N)ncnc32)cc1 [SKF-97236],13
